HP1b chromo inh – HTS for Inhibitors of HP1-beta Chromodomain Interactions with Methylated Histone Tails; Chromobox protein homolog 1 (Homo sapiens), P83916; AlphaScreen HP1-beta / biotin-H3K9me3 peptide binding; Potency, µM (series often up to 114 µM), inactives show at the top dose activity change, negative = inhibition, usual class: inhibitors; actives 0.56% (n = 390,000); AID 540317, 2011; also: nearly all actives have a fitted effect of over 70% in size
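Compound inhibition of the preformed complex between 50 nM HP1-beta and 50 nM biotinylated H3K9me3 peptide was read by AlphaScreen. Buffer was PBS pH 7.4 with 0.01% Tween-20. Incubations ran 30 min at room temperature, with 10 ug/mL donor/acceptor beads.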
L3MBTL1 inh – qHTS Assay for the Inhibitors of L3MBTL1; Lethal(3)malignant brain tumor-like protein 1 (Homo sapiens), Q9Y468; AlphaScreen L3MBTL1–H3K9me1 peptide binding; Potency, µM (highest dose often 57.1 µM), for inactives: at the highest dose activity, negative = inhibition, actives largely listed as inhibitors; actives 0.66% (n = 230,000); also: % is scaled to controls: 0 for no effect and ±100 for the full control effect; nearly all actives have a fitted effect of over 60% in size
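First, the protein-peptide complex forms for 30 min at room temperature (L3MBTL1 50 nM, biotinylated H3K9me1 peptide 75 nM). Next, compounds are pin-transferred and incubated 30 min. Finally, AlphaScreen beads are added and read after 30 min.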
BAZ2B inh – qHTS Assay for Inhibitors of BAZ2B. Bromodomain adjacent to zinc finger domain protein 2B (Homo sapiens), Q9UIF8. AlphaScreen BAZ2B-H3K14Ac peptide displacement. actives 4.4% (n = 360,000). Potency, µM (top dose mostly 114 µM), without a hit: at the top dose activity change, negative = inhibition, hits mostly inhibitors. AID 504333, 2011; also: % is scaled to controls: 0 for no effect and ±100 for the full control effect; nearly all actives have a fitted effect of over 60% in size
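BAZ2B 50 nM plus b-H3(5-23)K14Ac 50 nM, PBS pH 7.4/0.01% Tween-20, 30 min RT; compound added (max 110 uM), 30 min RT; streptavidin donor/Ni-chelate acceptor beads 10 ug/mL final, 20 min dark; AlphaScreen read.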
JMJD2A Tudor – qHTS Assay for Inhibitors of JMJD2A-Tudor Domain. Lysine-specific demethylase 4A (Homo sapiens), O75164. AlphaScreen JMJD2A-Tudor / H3K4me3 peptide binding. Potency, µM (titrated, usually from 114 µM), for the others: at the top dose activity change, negative = inhibition, actives largely listed as inhibitors. actives 4.4% (n = 390,000); also: % is scaled to controls: 0 for no effect and ±100 for the full control effect; nearly all actives have a fitted effect of over 50% in size
GLS inhibitor – qHTS for Inhibitors of Glutaminase (GLS); GLS enzymatic activity, qHTS titration; Potency, µM (doses to about 45.5 µM), for the others: at the top dose activity change, negative = inhibition, hits mostly inhibitors; actives 0.21% (n = 410,000); also: % is scaled to controls: 0 for no effect and ±100 for the full control effect
Target sequence (O94925 whole entry, looked up): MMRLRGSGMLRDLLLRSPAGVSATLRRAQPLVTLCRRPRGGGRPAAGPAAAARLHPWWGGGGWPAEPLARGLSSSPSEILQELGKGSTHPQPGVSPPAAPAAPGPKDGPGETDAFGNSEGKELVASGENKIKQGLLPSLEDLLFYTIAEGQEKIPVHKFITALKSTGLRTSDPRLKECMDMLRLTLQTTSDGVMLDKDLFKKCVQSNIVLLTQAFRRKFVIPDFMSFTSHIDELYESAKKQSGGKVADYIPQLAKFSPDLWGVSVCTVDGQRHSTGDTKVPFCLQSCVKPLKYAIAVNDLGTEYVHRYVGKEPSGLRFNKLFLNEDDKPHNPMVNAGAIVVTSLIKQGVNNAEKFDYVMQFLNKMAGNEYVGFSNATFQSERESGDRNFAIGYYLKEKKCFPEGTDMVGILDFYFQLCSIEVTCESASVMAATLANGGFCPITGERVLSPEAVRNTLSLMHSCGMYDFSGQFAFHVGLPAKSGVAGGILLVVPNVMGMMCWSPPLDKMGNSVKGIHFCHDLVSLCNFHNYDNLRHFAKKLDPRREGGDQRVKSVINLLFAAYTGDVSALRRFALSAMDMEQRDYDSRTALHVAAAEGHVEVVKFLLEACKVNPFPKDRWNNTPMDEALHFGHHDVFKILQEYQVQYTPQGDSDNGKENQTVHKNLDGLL
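Read-out is an Amplex red fluorescence increase coupled through glutamate oxidase and HRP, measured before and after 30 min room-temperature incubation. hKGA is in 45 mM KH2PO4 (pH 8.2) with 0.02% Tween-20; glutamine added as 1mM solution.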
G9a inh – qHTS Assay for Inhibitors of Histone Lysine Methyltransferase G9a; G9a H3K9 monomethylation, AlphaScreen, 2 h; Histone-lysine N-methyltransferase EHMT2 (Homo sapiens), Q96KQ7; actives 8.8% (n = 350,000); Potency, µM (titrated, usually from 102 µM), inactives show at the top dose activity, negative = inhibition, usual class: inhibitors; also: % is scaled to controls: 0 for no effect and ±100 for the full control effect; nearly all actives have a fitted effect of over 75% in size
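Readings reflect AlphaScreen signal from monomethyl-H3K9 antibody detection. HMT at 20 nM; substrate b-H3K9 500 nM; cofactor SAM 20 uM; 2 h RT reaction; compounds tested as titrations in qHTS with 15 min preincubation.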
Active calls of the source: *; ? = inconclusive; . = not tested or not shown; [ ] = another dose, or the depositor's remark. Compounds with a hit are over-represented: about 10% of the library has one in this group of screens. Calls follow the shape of the dose curve; as a rule, active = well fitted curve in the direction sought with a large enough effect; inconclusive = small, poorly fitted or top-dose-only effect, or another doubt; inactive = no such curve, though single readings can be large; an effect the other way counts as inactive or inconclusive. Potency is read from the fitted curve at half-maximal effect.

SMILES	HP1b chromo inh	L3MBTL1 inh	BAZ2B inh	JMJD2A Tudor	GLS inhibitor	G9a inh
COC(=O)c1cc(-c2ccccc2)sc1N	?	.	?	?	-8%	4.5µM*
CCC(=O)Oc1ccc2oc(=O)cc(C)c2c1	42%	3%	6%	6%	10%	-10%[59 µM]
O=C1Nc2ccccc2C1Cc1ccc(OC(F)(F)F)cc1 (stereo not given)	39%	.	3%	-11%	-3%	1%
Cc1cc(C(=O)NCC2COc3ccccc3O2)c2ccccc2n1 (stereo not given)	36%	-1%	-17%	-3%	1%	45µM*
CCN(CC(=O)NCc1ccccn1)S(=O)(=O)c1ccc(Cl)cc1	6%	9%[11.4 µM]	0%	-5%	0%	13µM*
COc1ccc(OC)c(C2C(C(C)=O)=C(O)C(=O)N2CCC(=O)O)c1 (stereo not given)	-7%	.	50µM*	?	0%	?
Cc1ccc(CCNC(=O)c2ccc(CSCc3ccc(C)cc3)o2)cc1	45%	.	40%	-35%	7%	20%[59 µM]
O=C(NCCCn1ccnc1)C(=O)NCC(c1cccnc1)N1CCN(c2ccccc2)CC1 (stereo not given)	11%	-11%	50µM*	56µM*	26%	?
O=[N+]([O-])c1cccc(S(=O)(=O)c2ccc(NCCO)c([N+](=O)[O-])c2)c1	?	-13%	-28%	14µM*	?	-29%
O=C(O)c1cc2c(cc1Cl)N1CCCCCC1=NS2(=O)=O	41%	1%	-14%	-19%	-3%	-36%
O=C1CC(SCc2nc3ccccc3[nH]2)C(=O)N1c1ccc(Cl)cc1 (stereo not given)	43%	-5%	0%	-16%	-6%	18µM*
O=C(CCC(=O)N1CC2CCCN2c2ccccc21)NCc1ccc(F)cc1 (stereo not given)	24%	.	-26%	?	-5%	-13%[59 µM]
COc1cc(/C=C2\N=C(C)OC2=O)cc(Cl)c1OC(C)=O	11%	.	1%	-1%	32%	40µM*
COc1ccccc1/C=C/C=N/n1c(-c2ccc(F)cc2)n[nH]c1=S	-1%	-15%	-16%	-23%	7%	4µM*
COC(=O)c1nc(NC(=S)NC(=O)c2cccs2)sc1C	-10%	.	-28%	-25%	-1%	50µM*
O=C(N/N=C/c1cccc(Cl)c1Cl)Nc1ccccc1	11%	-3%	-11%	-12%	-12%	-18%[59 µM]
COc1ccc(S(=O)(=O)N2CCOCC2)cc1NC(=O)C1CCN(S(=O)(=O)c2ccc(Cl)cc2)CC1	15%	.	.	-2%	3%	.
O=C(O)c1ccc(CSc2nnc(COc3ccccc3)o2)cc1	3%	.	7%	-12%	0%	45µM*
CCN(c1ccccc1)S(=O)(=O)c1nnc(NC(=O)COc2cccc(C)c2)s1	45%	.	-22%	-5%	11%	0%[59 µM]
Cc1cc(C)cc(N2C(=O)CSC23C(=O)N(CC(=O)NC2CCCCC2)c2ccccc23)c1 (stereo not given)	17%	.	6%[57.1 µM]	-30%	-12%	-27%[59 µM]
CC1(C)Cc2nc3sc(C(=O)NCCCO)c(N)c3cc2CO1	51%	9%	-6%	-21%	3%	.
CCOCCCn1c(SCC(=O)Nc2cc(C)ccc2C)nc2c(oc3ccccc32)c1=O	26%	.	2%	-8%	-7%	-3%[59 µM]
C/C(=N\NC(=O)Cc1csc(N2CCOCC2)n1)c1ccccc1	18%	.	2%	5%	.	13%
